# Laboratory results published in PMC4336329 (PLoS ONE, 2015).
# Screen size: about 310,000 compounds; about 2,200 (0.71%) showed an effect of 50% or more. Effects have a minus sign here. Only a selection was taken, and strong results are over-represented in it overall.
# Molecular target: human ether-à-go-go-related gene (hERG) potassium channel (human, UniProt Q12809)
# Assay: primary screen, population patch clamp on CHO cells stably expressing hERG; higher = less effect of the substance
# Method: Briefly, Chinese hamster ovary (CHO) cells stably expressing the hERG channel were dislodged from tissue culture flasks and dispensed into PPC plates. […] During the recording, background leak currents were estimated by a 100 ms step to -80 mV from an initial holding potential of -70 mV and subtracted from the subsequent current measurement. The campaign was conducted in two phases using slight differences in recording protocol. In the first phase, the initial voltage pulse used a 100 ms step to -30 mV from a holding potential of -70 mV, a 2 s conditioning step to +25 mV, and a 2 s test step to -30 mV. During the second phase of the screen, the potential during the conditioning step was raised to +45 mV. In both phases of the campaign, a secondary voltage pulse was applied using the same parameters as the second phase initial pulse. The initial and secondary pulses were applied in the absence of compound, and upon application of 1 μM and 10 μM test concentrations. Small molecule effects on hERG current density were quantified by […].
# Chain of human ether-à-go-go-related gene (hERG) potassium channel (Q12809 whole entry, looked up): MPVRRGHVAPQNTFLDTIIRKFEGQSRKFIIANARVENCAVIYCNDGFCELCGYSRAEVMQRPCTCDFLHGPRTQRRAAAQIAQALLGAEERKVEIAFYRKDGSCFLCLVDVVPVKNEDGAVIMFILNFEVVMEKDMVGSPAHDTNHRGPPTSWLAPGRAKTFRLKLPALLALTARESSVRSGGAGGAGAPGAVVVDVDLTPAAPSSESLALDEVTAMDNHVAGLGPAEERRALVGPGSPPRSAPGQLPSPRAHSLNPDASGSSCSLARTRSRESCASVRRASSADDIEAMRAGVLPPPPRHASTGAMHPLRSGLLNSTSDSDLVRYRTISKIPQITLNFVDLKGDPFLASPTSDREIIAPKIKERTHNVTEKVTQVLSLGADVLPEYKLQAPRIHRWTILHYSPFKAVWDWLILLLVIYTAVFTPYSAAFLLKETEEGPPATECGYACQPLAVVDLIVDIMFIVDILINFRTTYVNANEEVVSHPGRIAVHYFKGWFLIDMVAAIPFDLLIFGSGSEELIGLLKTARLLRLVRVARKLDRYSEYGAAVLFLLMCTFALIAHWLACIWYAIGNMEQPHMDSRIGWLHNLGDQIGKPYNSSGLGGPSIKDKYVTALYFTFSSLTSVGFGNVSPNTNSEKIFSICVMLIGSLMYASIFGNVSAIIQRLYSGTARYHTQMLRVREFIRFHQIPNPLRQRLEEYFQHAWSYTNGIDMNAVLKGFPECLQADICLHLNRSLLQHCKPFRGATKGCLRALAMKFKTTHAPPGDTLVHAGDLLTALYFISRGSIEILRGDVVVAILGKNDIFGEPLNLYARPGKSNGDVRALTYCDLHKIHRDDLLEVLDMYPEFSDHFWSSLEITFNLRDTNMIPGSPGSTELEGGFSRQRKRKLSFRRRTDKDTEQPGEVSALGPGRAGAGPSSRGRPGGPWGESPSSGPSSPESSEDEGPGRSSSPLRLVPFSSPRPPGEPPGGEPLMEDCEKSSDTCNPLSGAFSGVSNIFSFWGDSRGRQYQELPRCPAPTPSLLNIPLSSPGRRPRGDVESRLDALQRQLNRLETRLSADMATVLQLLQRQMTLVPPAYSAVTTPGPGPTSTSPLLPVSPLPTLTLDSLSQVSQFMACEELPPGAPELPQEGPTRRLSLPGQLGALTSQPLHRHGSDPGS
row,SMILES,"hERG current change (%, negative = inhibition) at 1uM"
1,O=C(CN(C(=O)CCC(=O)Nc1nccs1)c1ccc2c(c1)OCO2)NCc1ccc(F)cc1,9.89%
2,CCS(=O)(=O)NC(C)c1nnc2n1-c1ccc(Br)cc1C(c1ccccc1Cl)=NC2 (stereo not drawn),-4.22%
3,COc1ccc(C2c3c(oc4ccc(Cl)cc4c3=O)C(=O)N2CCN2CCOCC2)cc1 (stereo not drawn),-24%
4,Cc1ccccc1NC(=O)c1cccc2c1C(=O)N(C1CCCCC1)C2,15%
5,Cc1ccc(Oc2cc(C#N)c(C#N)cc2-n2nnc3ccccc32)cc1C,7.63%
6,CC[C@]12CCCN3CCc4c(n(c5ccccc45)[C@@](O)(C(=O)OC)C1)[C@@H]32,-85.4%
7,Br.CCn1c2c(c(=N)c3ccccc31)CCC2,12%
8,CCOC(=O)c1oc2ccccc2c1NC(=O)COc1ccc(F)cc1,12.4%
9,N#Cc1nc(COc2ccccc2)oc1N1CCN(Cc2ccccc2)CC1,-3.01%
10,CNC(=O)c1ccc(NC(=O)c2cc(S(=O)(=O)N3CCOCC3)ccc2N2CCCC2)cc1,13.5%
11,COC(=O)c1c(NC(=O)c2cccs2)sc2c1CCC(C)C2 (stereo not drawn),9.97%
12,Cc1ccc(-n2cccn2)c(CN2CCCC(CNC(=O)c3ccc(F)cc3)C2)c1 (stereo not drawn),-78.9%
13,COc1cc(-c2nc3cnccc3n2C)cc(OC)c1OC,2.44%
14,COc1ccc(CCNC(=O)/C(=C/c2cccnc2)NC(=O)c2ccccc2)cc1,3.27%
15,OC(COc1ccccc1)CN1CCCC1 (stereo not drawn),9.18%
16,Cc1ccc(C(=O)N/C(=C\c2cccc([N+](=O)[O-])c2)C(=O)NCc2ccncc2)cc1,-65.3%
17,O=C(CCN1CCN(CC(=O)Nc2ccccc2Cl)CC1)Nc1ccccc1F,-54%
18,Cc1c(CCOC(=O)c2ccc([N+](=O)[O-])cc2)sc[n+]1CC(=O)c1ccccc1.[Br-],-6.66%
19,C=CCOc1cccc(C2/C(=C(/O)c3ccc(F)cc3)C(=O)C(=O)N2CCN2CCOCC2)c1 (stereo not drawn),12.9%

row,SMILES,"hERG current change (%, negative = inhibition) at 1uM"
1,Cc1ccc2nc3c(cc(C(=O)NCCN4CCOCC4)c(=N)n3CCCN3CCOCC3)c(=O)n2c1,5.89%
2,O=C(CN1CCN(Cc2ccccc2)CC1)N/N=C/C=C/c1ccccc1[N+](=O)[O-],-32.1%
3,COC(=O)C(NC(C)=O)(Nc1ccc(C)cn1)C(F)(F)F (stereo not drawn),21.1%
4,CSC(=NC#N)N1CCN(c2ccc([N+](=O)[O-])cc2)CC1,-80.9%
5,Cn1c(CN2CCN(C(=O)c3ccccc3)CC2)nc2cc([N+](=O)[O-])ccc21,-29.6%
6,OC1CCCN(CC(O)COC(c2ccccc2)c2ccccc2)C1 (stereo not drawn),1.02%
7,COc1ccc(N2CC(C(=O)Nc3ccccc3N3CCCC3)CC2=O)c(OC)c1 (stereo not drawn),8.29%
8,CN(C)CCN1C(=O)c2oc3ccccc3c(=O)c2C1c1ccc(F)cc1 (stereo not drawn),-2.93%
9,COc1ccc(CNCCc2ccc(Cl)cc2Cl)cc1,13.2%
10,O=C(CN1CCN(CC(=O)Nc2ccc3c(c2)OCO3)CC1)Nc1ccc(F)cc1,-83.5%
11,O=C(CN1CCN(C(=O)c2ccccc2)CC1)Nc1ccccc1,3.18%
12,O=C(NCCN1CCN(c2ccc([N+](=O)[O-])cc2)CC1)NCc1ccccc1,-20.2%
13,CC(C)OCCCNC(=O)c1c(N)n(CC2CCCO2)c2nc3ccccc3nc12 (stereo not drawn),6.34%
14,Cc1cc(-c2ccco2)n(CC(=O)NCCCc2ccccc2)n1,14.3%
15,O=C(CN1CCN(c2ccc([N+](=O)[O-])cc2)CC1)c1ccccc1,-9.94%
16,O=C(CSc1nc2c(sc3ccccc32)c(=O)n1CCCN1CCCC1)NCc1ccccc1,-67.9%
17,O=C(NCCc1nc2ccccc2[nH]1)/C(=C/c1ccc2c(c1)OCO2)NC(=O)c1ccccc1Cl,-49.9%
18,CCc1nnc(NC(=O)C2CCCN2C(=O)Nc2ccc(C)cc2)s1 (stereo not drawn),8.89%
19,Cc1cc(=O)c(C(=O)O)nn1-c1cccc(C(F)(F)F)c1,-78.9%

row,SMILES,"hERG current change (%, negative = inhibition) at 1uM"
1,CCOc1cc(N2CCOCC2)c(OCC)cc1NC(=O)c1ccc(C)s1,-1.15%
2,CCOc1ccc(C2NC(=O)c3n[nH]c(C)c32)cc1 (stereo not drawn),9.09%
3,O=C(CN1CCN(C(=O)c2ccccc2)CC1)Nc1ccc(Cl)cc1F,-54.8%
4,O=C(NCCc1ccccc1)c1ccc(Cl)nc1,18%
5,COc1ccc(CC2(CO)CCN(Cc3cccc(OC)c3OC)CC2)cc1,-17.3%
6,CCC(C)(C(=O)NC1CCCCC1)N(C)C(=O)c1ccccn1 (stereo not drawn),4.4%
7,COc1ccc(COC(=O)c2ccc(C)c(S(=O)(=O)N3CCOCC3)c2)cc1F,16%
8,CCOc1ccc(-c2nc(-c3ccccc3C)no2)cc1,10.9%
9,Cc1cc(NCc2ccco2)nc(N2CCC(C(=O)NC3CCCCC3)CC2)n1,-63.6%
10,O=C(Nc1ccccc1N1CCN(C(=O)c2ccc(Cl)cc2)CC1)c1ccc(Br)cc1,-4.26%
11,Cl.N=c1n(CCN2CCCC2)c2ccccc2n1CC(O)c1ccco1 (stereo not drawn),-3.97%
12,CCCn1c(N2CCN(CC(=O)NCc3cccs3)CC2)nc2ccccc21,-62.7%
13,CCCN1CCN(C(=O)c2ccc(-c3ccc([N+](=O)[O-])cc3)o2)CC1,-70.1%
14,CCOC(=O)c1c(NC(=O)c2ccccc2C(=O)O)sc2c1CCC2,2.17%
15,COc1ccc(Nc2nc(N3CCCCC3)nc3ccccc23)c(OC)c1,-12.1%
16,Cc1ccc(OCC(=O)N2CCCC(N3CCN(c4ccc(F)cc4)CC3)C2)cc1 (stereo not drawn),-90.2%
17,CCCn1c(SCC(=O)Nc2nonc2C)nnc1-c1ccoc1C,5.83%
18,O=C(O)C(=O)O.O=[N+]([O-])c1cccc(OCCN2CCC(Cc3ccccc3)CC2)c1,-23.6%
19,C=CCn1c(SCC(=O)OCC)nc2cc(C(=O)NCc3ccco3)ccc2c1=O,-9.92%
